Source: PubChem BioAssay (NCATS)
Results filed as inconclusive are left out. Activity calls are given as the source filed them. Unless noted, the call rests on the fitted dose curve.

Legend:
[1] = qHTS for Inhibitors of the Functional Ribonucleoprotein Complex (vRNP) of Lassa (LASV) Arenavirus: LASV Primary Screen - GLuc reporter signal (AID 1347082; calls by dose curve; tested in HEK293 reporter line; further: nearly all actives have a fitted effect of over 60% in size)
[2] = qHTS for Inhibitors of the Functional Ribonucleoprotein Complex (vRNP) of Lassa (LASV) Arenavirus: Viability assay - alamar blue signal for LASV Primary Screen (AID 1347083; calls by dose curve; tested in HEK293 reporter line; further: nearly all actives have a fitted effect of over 80% in size)
[3] = qHTS for Inhibitors of the Functional Ribonucleoprotein Complex (vRNP) of Lymphocytic Choriomeningitis Arenaviruses (LCMV): Viability assay - alamar blue signal for LCMV Primary Screen (AID 1347085; calls by dose curve; tested in HEK293 reporter line; further: nearly all actives have a fitted effect of over 80% in size)
[4] = biological target: Nucleoprotein (Lymphocytic choriomeningitis virus (strain Armstrong)) (UniProt P09992); test: qHTS for Inhibitors of the Functional Ribonucleoprotein Complex (vRNP) of Lymphocytic Choriomeningitis Arenaviruses (LCMV): LCMV Primary Screen - GLuc reporter signal (AID 1347086); further: nearly all actives have a fitted effect of over 70% in size
Nucleoprotein (Lymphocytic choriomeningitis virus (strain Armstrong)), sequence (P09992 whole entry, looked up): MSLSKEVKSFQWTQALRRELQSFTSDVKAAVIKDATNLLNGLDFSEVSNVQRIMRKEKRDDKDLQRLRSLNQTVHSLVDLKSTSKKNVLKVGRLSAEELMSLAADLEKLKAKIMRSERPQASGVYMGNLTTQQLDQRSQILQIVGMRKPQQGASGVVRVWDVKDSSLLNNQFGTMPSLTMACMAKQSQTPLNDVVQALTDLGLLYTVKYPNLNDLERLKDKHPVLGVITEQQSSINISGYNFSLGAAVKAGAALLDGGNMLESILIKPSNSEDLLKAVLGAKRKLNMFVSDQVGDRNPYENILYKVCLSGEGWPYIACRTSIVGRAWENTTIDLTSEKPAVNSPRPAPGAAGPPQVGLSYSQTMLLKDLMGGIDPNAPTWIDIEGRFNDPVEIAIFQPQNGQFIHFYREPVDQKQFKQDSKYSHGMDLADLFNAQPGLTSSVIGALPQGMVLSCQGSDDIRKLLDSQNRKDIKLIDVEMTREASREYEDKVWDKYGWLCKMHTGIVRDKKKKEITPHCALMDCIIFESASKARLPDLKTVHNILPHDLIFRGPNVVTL

Measured: Potency
Further: series mostly up to about 57 µM.

CC(=O)Nc1c(I)cc(I)c(C(=O)O)c1I
inactive: all assays above

O=C1c2ccccc2CCc2ccccc21
inactive: all assays above

CCCCCCCCCCCCCCCCCCN(C)C
inactive: all assays above

Cc1nc2ccccn2c(=O)c1CCN1CCC(C(=O)c2ccc(F)cc2)CC1
inactive: all assays above

O=C(O)c1ccccc1C(=O)Nc1ccc(S(=O)(=O)Nc2nccs2)cc1
inactive: all assays above

COc1ccc(C(=O)c2ccccc2O)c(O)c1
inactive: all assays above

Nc1ccn([C@@H]2CS[C@H](CO)O2)c(=O)n1
inactive: all assays above

O=C(O)[C@H](O)c1ccccc1
inactive: all assays above

COC(=O)C1=C(C)NC(C)=C(C(=O)OCCc2ccc(N3CCN(C(c4ccccc4)c4ccccc4)CC3)cc2)C1c1cccc([N+](=O)[O-])c1 (centres undefined)
inactive: all assays above

O=C(O)CN1C(=O)c2cccc3cccc(c23)C1=O
inactive: all assays above

CCc1cccc(CC)c1NC(=O)CN(CC(=O)O)CC(=O)O
inactive: all assays above

CCCCCCOc1ccccc1C(N)=O
inactive: all assays above

CC(C)(Oc1ccc(C2CC2(Cl)Cl)cc1)C(=O)O (centres undefined)
inactive: all assays above

O=c1cc(O)c(Cl)c[nH]1
inactive: all assays above

N#Cc1ccc(C(c2ccc(C#N)cc2)n2cncn2)cc1
inactive: all assays above

S=P(N1CC1)(N1CC1)N1CC1
inactive: all assays above

CCOC(=O)c1ccc(OCCN2C[C@H](O)[C@@H](O)[C@H](O)[C@H]2CO)cc1
inactive: all assays above

O=C(CCN1CCC(c2ccccc2)C1)c1ccc2c(c1)OCCO2 (centres undefined)
inactive: all assays above

CC(C)OP(=O)(CP(=O)(OC(C)C)OC(C)C)OC(C)C
inactive: all assays above

Cc1cccc(C)c1NC(=O)c1cc(S(N)(=O)=O)c(Cl)cc1O
inactive: all assays above

NC(N)=Nc1nc(CSCC/C(N)=N/S(N)(=O)=O)cs1
inactive: all assays above

C[C@]12CCC(=O)C=C1CC[C@H]1[C@@H]3CC[C@](O)(C(=O)CO)[C@@]3(C)C[C@H](O)[C@@]12F
inactive: all assays above

COc1ccc2cc1Oc1cc3c(cc1OC)CC[N+](C)(C)[C@H]3Cc1ccc(cc1)Oc1c(OC)c(OC)cc3c1[C@@H](C2)[N+](C)(C)CC3
inactive: all assays above

CN(C)CCOC(=O)C(c1ccccc1)C1(O)CCCC1 (centres undefined)
inactive: all assays above

CC(C)=CCC/C(C)=C/CC/C(C)=C/CCC(=O)OC/C=C(\C)CCC=C(C)C
inactive: all assays above

O=C(c1ccco1)N1CCNCC1
inactive: all assays above

OCCOCCN1CCN(C2=Nc3ccccc3Sc3ccccc32)CC1
inactive: all assays above

O=C(O)Cn1c(=O)n(Cc2ccc(Br)cc2F)c(=O)c2ccc(Cl)cc21
inactive: all assays above

O=C(OCc1ccccc1)c1ccccc1
inactive: all assays above

CCCCC(CC)CNC(=O)CC(C)OC(=O)CCC(=O)O (centres undefined)
inactive: all assays above

Cc1nc(-c2ccc(Cl)cc2)oc1COC(C)(C)C(=O)O
inactive: all assays above

C=CCn1c(=O)n([C@@H]2O[C@H](CO)[C@@H](O)[C@H]2O)c2nc(N)[nH]c(=O)c21
inactive: all assays above

CCOc1cc(OCC)c(C(=O)CCC(=O)O)cc1OCC
inactive: all assays above

CCN(CC)C(C)CN1c2ccccc2Sc2ccccc21 (centres undefined)
inactive: all assays above

N[C@@H](Cc1cc(I)c(Oc2ccc(O)c(I)c2)c(I)c1)C(=O)O
inactive: all assays above

COc1cc(/C=C/C(=O)O[C@H]2CC[C@]34C[C@]35CC[C@]3(C)[C@@H]([C@H](C)CCC=C(C)C)CC[C@@]3(C)[C@@H]5CC[C@H]4C2(C)C)ccc1O
inactive: all assays above

CO[C@@]1(NC(=O)CSCC#N)C(=O)N2C(C(=O)O)=C(CSc3nnnn3C)CS[C@@H]21
inactive: all assays above

O=C(Oc1ccccc1C(=O)O)c1ccccc1O
inactive: all assays above

CC[N+](C)(CC)CCOC(=O)C1c2ccccc2Oc2ccccc21
inactive: all assays above

CC(C)=CCC/C(C)=C/CO
inactive: all assays above

CC(=O)OCC(=O)[C@@]1(O)CC[C@H]2[C@@H]3CCC4=CC(=O)C=C[C@]4(C)[C@@]3(F)[C@@H](O)C[C@@]21C
inactive: all assays above

NCCCNCCSP(=O)(O)O
inactive: all assays above

C/C(=N\O)[C@@H](C)NCC(C)(C)CN[C@H](C)/C(C)=N/O
inactive: all assays above

CC(C)(C(=O)c1cccnc1)c1cccnc1
inactive: all assays above

OC[C@H]1O[C@@H](Oc2ccc(O)cc2)[C@H](O)[C@@H](O)[C@@H]1O
inactive: all assays above

CCc1cc(S(=O)(=O)O)c2cc(C(C)C)cccc1-2
inactive: all assays above

CCCCCCCCCCCCSCCOCCO
inactive: all assays above

CCn1nc(C(=O)O)c(=O)c2cc3c(cc21)OCO3
inactive: all assays above

COc1ccc(NS(=O)(=O)c2ccc(N)cc2)nn1
inactive: all assays above

O=C(O)CCCCC1CCSS1 (centres undefined)
inactive: all assays above

COc1cc(-c2ccc(=O)[nH]n2)ccc1OC(F)F
inactive: all assays above

CC(C)NNC(=O)c1ccncc1
inactive: all assays above

CN(C)CCOC(=O)COc1ccc(Cl)cc1
inactive: all assays above

CCCC(=O)OCOC(=O)C1=C(C)NC(C)=C(C(=O)OC)C1c1cccc(Cl)c1Cl (centres undefined)
inactive: all assays above

CN1C(CSCC(F)(F)F)Nc2cc(Cl)c(S(N)(=O)=O)cc2S1(=O)=O (centres undefined)
inactive: all assays above

COc1ccc2c(c1)c(CC(=O)OC/C=C(\C)CC/C=C(\C)CCC=C(C)C)c(C)n2C(=O)c1ccc(Cl)cc1
inactive: all assays above
